Assay outcomes from PubChem BioAssay.
JMJD2A Tudor = qHTS Assay for Inhibitors of JMJD2A-Tudor Domain; Lysine-specific demethylase 4A (Homo sapiens), O75164; AlphaScreen JMJD2A-Tudor / H3K4me3 peptide binding; Potency, µM (doses to about 114 µM), most hits filed as inhibitors; hit rate 4.4% among 390,000; AID 504339, 2011; further: nearly all actives have a fitted effect of over 50% in size
HP1b binding inh = HTS for Inhibitors of HP1-beta Chromodomain Interactions with Methylated Histone Tails. AlphaScreen HP1-beta / biotin-H3K9me3 peptide binding. Chromobox protein homolog 1 (Homo sapiens), P83916. AID 540317, 2011. Potency, µM (titrated, usually from 114 µM), hits mostly inhibitors. hit rate 0.56% among 390,000; further: nearly all actives have a fitted effect of over 70% in size
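HP1-beta protein (50 nM final) preincubated 30 min at room temperature with biotinylated H3(1-18)K9me3 peptide (50 nM) in PBS pH 7.4, 0.01% Tween-20, then compound added for 30 min. AlphaScreen streptavidin donor/nickel chelate acceptor beads (10 ug/mL final), 30 min dark, luminescence read.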
TDP1 block = qHTS Assay for Inhibitors of Tyrosyl-DNA Phosphodiesterase (TDP1). hit rate 0.28% among 350,000. recombinant TDP1, AlphaScreen DNA substrate cleavage. Tyrosyl-DNA phosphodiesterase 1 (Homo sapiens), Q9NUW8. Potency, µM (titrated, usually from 130 µM), actives largely listed as inhibitors; further: nearly all actives have a fitted effect of over 40% in size
Target sequence (Q9NUW8 whole entry, looked up): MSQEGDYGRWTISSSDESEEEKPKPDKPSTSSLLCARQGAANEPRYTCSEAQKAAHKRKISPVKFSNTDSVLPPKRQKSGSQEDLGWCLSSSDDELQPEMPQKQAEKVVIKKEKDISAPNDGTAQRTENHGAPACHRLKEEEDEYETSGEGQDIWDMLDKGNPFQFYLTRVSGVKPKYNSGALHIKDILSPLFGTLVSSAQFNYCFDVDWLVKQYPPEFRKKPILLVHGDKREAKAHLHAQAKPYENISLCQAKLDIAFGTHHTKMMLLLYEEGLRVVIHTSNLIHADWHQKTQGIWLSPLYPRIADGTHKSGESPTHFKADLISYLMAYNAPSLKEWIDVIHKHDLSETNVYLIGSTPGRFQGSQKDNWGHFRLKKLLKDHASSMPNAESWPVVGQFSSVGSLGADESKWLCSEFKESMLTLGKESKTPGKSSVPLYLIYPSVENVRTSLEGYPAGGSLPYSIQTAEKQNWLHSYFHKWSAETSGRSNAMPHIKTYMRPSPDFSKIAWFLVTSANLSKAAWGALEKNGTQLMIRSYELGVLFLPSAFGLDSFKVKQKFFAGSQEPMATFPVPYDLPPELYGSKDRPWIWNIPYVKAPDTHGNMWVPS
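Signal: AlphaScreen proximity between streptavidin donor and anti-FITC acceptor beads on intact substrate. Reaction: Tdp1 1 nM, substrate 15 nM final, 5 min RT after 15 min compound preincubation.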
G9a block = qHTS Assay for Inhibitors of Histone Lysine Methyltransferase G9a; Potency, µM (series often up to 102 µM), most hits filed as inhibitors; Histone-lysine N-methyltransferase EHMT2 (Homo sapiens), Q96KQ7; hit rate 8.8% among 350,000; AID 504332, 2011; G9a H3K9 monomethylation, AlphaScreen, 2 h; further: nearly all actives have a fitted effect of over 75% in size
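G9a (20 nM) preincubated 15 min RT with compounds, then 500 nM biotinylated H3K9 peptide and 20 uM SAM added; 2 h RT reaction. Monomethyl-H3K9 product detected by AlphaScreen with anti-H3K9me1 antibody, streptavidin donor and anti-rabbit IgG acceptor beads.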
Sfp inh = qHTS Assay for Inhibitors of Bacillus subtilis Sfp phosphopantetheinyl transferase (PPTase) | hit rate 3.5% among 310,000 | Biochemical Sfp PPTase activity, qHTS | 4'-phosphopantetheinyl transferase ffp (Bacillus subtilis), Q9F4F7 | AID 1490, 2009 | Potency, µM, hits mostly inhibitors;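 further: the enzyme is Sfp with the accession as filed and its product quenches rhodamine fluorescence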
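Compounds were incubated with enzyme (final 15 nM) for 15 min at room temperature before substrate addition started the reaction. Fluorescence at 525 nm excitation, 598 nm emission was recorded immediately and after 30 minutes.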
BAZ2B inh = qHTS Assay for Inhibitors of BAZ2B; Bromodomain adjacent to zinc finger domain protein 2B (Homo sapiens), Q9UIF8; hit rate 4.4% among 360,000; AlphaScreen BAZ2B-H3K14Ac peptide displacement; Potency, µM (titrated, usually from 114 µM), usual class: inhibitors; further: nearly all actives have a fitted effect of over 60% in size
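Compounds, titrated to a top concentration of 110 uM, were incubated 30 min at room temperature with preformed BAZ2B/acetyl-K14 H3 peptide complex (50 nM each). Proximity signal was measured by AlphaScreen after 20 min with beads.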
Hits are given with their value; ! = a repeat was not active; [ ] = dose if it differs, or a comment. A selection: hits, their analogues and other compounds. The true share with any hit is near 12%. The call rests on the fitted dose curve; in most records, active means well fitted curve in the direction sought with a large enough effect; inconclusive means small, poorly fitted or top-dose-only effect, or another doubt; inactive means no such curve, though single readings can be large; an effect the other way counts as inactive or inconclusive.

For COCCn1c(=O)c(-c2ccc(F)cc2)nc2cnc(N3CCOCC3)nc21 the results were G9a block inactive[0.501 µM] and Sfp inh inactive.
`CCOC(=O)c1cc2sc(C)cc2n1CCCN1C(=O)c2ccccc2C1=O` gave JMJD2A Tudor inactive, HP1b binding inh inactive, TDP1 block inactive, G9a block inactive, Sfp inh inactive and BAZ2B inh inactive.
`COc1cc(C(=O)n2nc(-c3ccco3)nc2NCc2ccc(Cl)cc2)cc(OC)c1OC` gave JMJD2A Tudor inactive, HP1b binding inh inactive, TDP1 block inactive, G9a block inactive and BAZ2B inh inactive.
`COc1cc2nc(N(C)CCCNC(=O)C3CCCO3)nc(N)c2cc1OC` (centres undefined) gave TDP1 block inactive, G9a block 11µM!, Sfp inh inactive and BAZ2B inh inactive.
Screening O=C(N/N=C/c1cccc2nccnc12)c1ccncc1 returned JMJD2A Tudor 56µM, HP1b binding inh inactive, TDP1 block inactive, G9a block inactive, Sfp inh inconclusive and BAZ2B inh 18µM.
`O=C(CNC(=O)c1ccc(F)cc1)N/N=C/c1cc(Br)ccc1OC(=O)/C=C/c1ccco1` gave JMJD2A Tudor inactive[11.4 µM], HP1b binding inh inactive, G9a block inactive, Sfp inh 25µM and BAZ2B inh inactive.
Screening COc1ccc(Nc2ncnc3c2cnn3-c2cc(Cl)ccc2C)cc1OC returned JMJD2A Tudor inconclusive, HP1b binding inh inactive, TDP1 block inactive, G9a block inactive and BAZ2B inh inactive.
Cn1c(COc2ccccc2)nnc1SCC(=O)NC1CCCC1 was read as JMJD2A Tudor inactive, HP1b binding inh inactive, TDP1 block inactive, G9a block inactive, Sfp inh inactive and BAZ2B inh inactive.
For O=C(Nc1ccc(N2CCOCC2)cc1)C1CCN(S(=O)(=O)c2ccc3c(c2)OCCO3)CC1 the results were JMJD2A Tudor inactive, HP1b binding inh inactive, TDP1 block inactive, G9a block inactive, Sfp inh inactive and BAZ2B inh inactive.
`CN(C)c1ccc(NC(=O)c2cccc(N3C(=O)CCC3=O)c2)cc1` gave JMJD2A Tudor inactive, HP1b binding inh inactive, TDP1 block inactive, G9a block 39.8µM, Sfp inh inactive and BAZ2B inh inactive.
For O=c1cc(CN2CCc3ccccc32)nc2sccn12 the results were JMJD2A Tudor 17.8µM, HP1b binding inh inconclusive, TDP1 block inactive, G9a block 31.6µM, Sfp inh inactive and BAZ2B inh inactive.
For CCN(CC)C(=O)c1cccc(NC(=O)C2=COCCO2)c1 the results were JMJD2A Tudor inactive, HP1b binding inh inactive, TDP1 block inactive, G9a block inactive[12.7 µM] and BAZ2B inh inactive.
Cc1nnc2c(NC3CCCC3)nc3ccccc3n12 was read as JMJD2A Tudor inactive, HP1b binding inh inactive, TDP1 block inactive, G9a block inactive, Sfp inh inactive and BAZ2B inh inactive.
`CCN(CC)S(=O)(=O)c1ccc(N=Nc2c(N)[nH]c(=O)[nH]c2=O)cc1` gave JMJD2A Tudor inactive, HP1b binding inh inactive, TDP1 block inactive, G9a block inactive, Sfp inh inactive and BAZ2B inh inactive.
CCc1ccc(-n2c(=O)c3c(C)c(C(=O)N(C)C)sc3n(CC(=O)Nc3cc(Cl)ccc3C)c2=O)cc1 was read as JMJD2A Tudor inactive, HP1b binding inh inactive, TDP1 block inactive, G9a block inconclusive and BAZ2B inh inactive.
For CCCN(CCC)C(=O)Cn1c(=O)n(-c2ccc(OC)cc2)c(=O)c2ccc(C(=O)NCc3ccc(C)cc3)cc21 the results were JMJD2A Tudor inactive, HP1b binding inh inactive, TDP1 block inactive and G9a block inactive.
For C/C(CC(=O)N1CCN(C=O)CC1)=N\NC(=O)c1ccc([N+](=O)[O-])cc1 the results were JMJD2A Tudor inactive, HP1b binding inh inactive, TDP1 block inactive, G9a block 10µM, Sfp inh inconclusive and BAZ2B inh inactive.
`CN(C)[C@@H]1C(=O)C(C(=O)NCN2CCCC2)=C(O)[C@@]2(O)C(=O)C3=C(O)c4c(O)cccc4[C@@](C)(O)C3CC12` (some centres undefined) gave TDP1 block 0.708µM, G9a block 3.16µM, Sfp inh 50.1µM and BAZ2B inh 1.26µM.
Screening NC(CCCCCP(=O)(c1ccccc1)c1ccccc1)C(=O)O (centres undefined) returned JMJD2A Tudor 10µM, HP1b binding inh inactive, G9a block inconclusive, Sfp inh inactive and BAZ2B inh inactive.
For Oc1ccc2ccccc2c1C=NCc1cn2ccsc2n1 the results were JMJD2A Tudor inconclusive, HP1b binding inh inactive, TDP1 block inactive, G9a block 8.9µM, Sfp inh inactive and BAZ2B inh inactive.
For Clc1ccc(-c2noc(CN3CCCC3)n2)cc1 the results were JMJD2A Tudor inactive[11.4 µM], HP1b binding inh inactive, TDP1 block inactive, G9a block inactive, Sfp inh inactive and BAZ2B inh inactive.
CCN(CCCNC(=O)c1ccc(Sc2ccc(F)cc2)c(NC(C)=O)c1)c1ccccc1 was read as JMJD2A Tudor 56µM, HP1b binding inh inactive, TDP1 block inactive, G9a block inconclusive and BAZ2B inh inconclusive.
Screening CCNc1nc(NCC)n2c(SCc3ccc(F)cc3)nnc2n1 returned JMJD2A Tudor inactive, HP1b binding inh inactive, TDP1 block inactive, G9a block 10µM, Sfp inh inactive and BAZ2B inh inactive.
For C=CCNC(=S)NCCCCC1NC(=S)N(CC=C)C1=O (centres undefined) the results were JMJD2A Tudor inactive, HP1b binding inh inactive, TDP1 block inactive, G9a block inactive, Sfp inh inactive and BAZ2B inh inactive.
For CC(=O)Nc1ccc(CN2CCc3c([nH]c4ccccc34)C2c2ccccn2)cc1 (centres undefined) the results were JMJD2A Tudor inconclusive, HP1b binding inh inactive, TDP1 block inactive, G9a block inconclusive, Sfp inh inactive and BAZ2B inh inconclusive.
COc1cc(OC)cc(C(=O)Nc2ccc3nc(N4CCC(C)CC4)cc(C)c3c2)c1 was read as JMJD2A Tudor inactive, HP1b binding inh inactive, TDP1 block inactive, G9a block inactive and BAZ2B inh inactive.
Screening O=C(CNc1cccc2ccccc12)N/N=C/C=C/c1ccco1 returned JMJD2A Tudor inactive, HP1b binding inh inactive, TDP1 block inactive, G9a block 20µM, Sfp inh inactive and BAZ2B inh inactive.
Cc1ccc(C(=O)C[n+]2ccc(Cc3ccccc3)cc2)cc1 was read as JMJD2A Tudor inactive, HP1b binding inh inactive, TDP1 block inactive, G9a block 45µM, Sfp inh inactive and BAZ2B inh inactive.
